# High-throughput results (PubChem BioAssay)
# Hits are enriched below; roughly 8% of the tested compounds scored in any of these assays.
# FMDV antiviral: High Throughput Screening for Foot and Mouth Disease Virus Antivirals; FMDV antiviral cell-based qHTS; Potency, µM (top dose mostly 57.9 µM), without a hit: top-dose activity change, negative = inhibition, most hits filed as inhibitors; 410,000 tested, 1.2% active; AID 1159524, 2015; calls by dose curve; tested in HEK293T cells; further: read-out not given here; potency means the concentration at half of the fitted maximal effect; on the % scale 0 is the no-effect control and ±100 the full control effect; nearly all actives have a fitted effect of over 45% in size
# MARV entry inh: qHTS for inhibitors of binding or entry into cells for Marburg Virus; 300,000 tested, 1.8% active; Potency, µM (series often up to 37.8 µM), without a hit: at the top dose activity change, negative = inhibition, most hits filed as inhibitors; Marburg virus pseudotyped entry inhibition, cell reporter; calls by dose curve; tested in HEK293 cells; further: potency means the concentration at half of the fitted maximal effect; on the % scale 0 is the no-effect control and ±100 the full control effect
# LASV entry inh: qHTS for Inhibitors of binding or entry into cells for Lassa Virus | Lassa virus pseudotype entry inhibition, cell reporter | 300,000 tested, 1.2% active | Potency, µM (top dose mostly 37.9 µM), inactives show at the highest dose activity change, negative = inhibition, usual class: inhibitors | AID 540256, 2011; calls by dose curve; tested in HEK293 cells; further: potency means the concentration at half of the fitted maximal effect; on the % scale 0 is the no-effect control and ±100 the full control effect; nearly all actives have a fitted effect of over 50% in size
# HCV inh: qHTS Assay for Inhibitors of Hepatitis C Virus (HCV); Huh7.5.1 HCVcc-Cre infection, luciferase reporter, 44 h; 340,000 tested, 3.4% active; Potency, µM (series often up to 41.8 µM), without a hit: top-dose activity change, negative = inhibition, most hits filed as inhibitors; active means well fitted inhibition curve with a large enough effect; inconclusive means small, poorly fitted or top-dose-only effect, or another doubt; inactive means no such curve, though single readings can be large or run the other way; further: potency means the concentration at half of the fitted maximal effect; on the % scale 0 is the no-effect control and ±100 the full control effect
#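 Compounds are dispensed onto cells plated 4 h earlier at 1,000 per well, with HCVcc-Cre virus (about 0.5 moi) added next. Following 44 h of culture, luminescent signal is measured for 15 sec after 15 min with substrate at room temperature.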
# HCMV antiviral: qHTS Assay for inhibitors of the human cytomegalovirus (HCMV) | HFF cells, HCMV-luciferase reporter, 72 h; active compounds read low | activity change, negative = inhibition, % at 57.5 µM | 410,000 tested, 4.5% active; in the data active means activity change below about -60%; inconclusive means no clear call, values can overlap the other calls; inactive means above about -39%; further: on the % scale 0 is the no-effect control and ±100 the full control effect
#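 After 16 h attachment at 37C, HFF cells received test compound and HCMV-luciferase (1 PFU/cell); reporter luminescence read 72 h later, data normalized against buffer-only and known inhibitor Salinomycin.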
# SARS PLP yeast: qHTS of Yeast-based Assay for SARS-CoV PLP | S. cerevisiae expressing SARS-CoV PLpro, growth rescue | Potency, µM (series often up to 32.9 µM), for the others: at the highest dose activity, positive = growth rescue, actives largely listed as activators | 330,000 tested, 0.19% active; calls by dose curve; further: potency means the concentration at half of the fitted maximal effect; 0% is about no effect; nearly all actives have a fitted effect of over 55% in size
# * = called active by the depositor; u = inconclusive; x = no result given; ! = not confirmed by another sample; [ ] = dose if it differs, or a comment.
SMILES,FMDV antiviral,MARV entry inh,LASV entry inh,HCV inh,HCMV antiviral,SARS PLP yeast
Cc1ccc(CN2CCC(CO)(CC3CCCCO3)CC2)o1 (centres undefined),7%,12%[46.1 µM],5%,-1%,16,1%
Fc1cc(Br)ccc1Nc1c2c(nc3nc(-c4cccs4)nn13)CCCC2,u,x,u,x,-60*,x
COc1ccc(NC(=O)c2ccc(C)cc2)cc1,21%,x,x,-11%,66,-1%
O=[N+]([O-])c1cccc(C2NCC(c3ccccc3Cl)c3c2[nH]c2ccccc32)c1 (centres undefined),0%,u,14µM*,-6%,20,-19%
Oc1ccccc1-c1nc(NCc2ccco2)c2ccccc2n1,13%,-59%,2%,3.2µM*,2,-5%
CC(C)Cn1c(N)c(C(=O)COC(=O)c2cc(-c3ccccc3)nc3ccccc23)c(=O)n(C)c1=O,u,-14%,0%,u,-14,1%
COc1ccc(-n2c(O)c(/C(C)=N/N3CCCCCC3)c(=O)[nH]c2=O)cc1,13%,u,2.2µM*,7%,u,-2%
C=CCN(c1ccccc1)S(=O)(=O)c1cccc(C(=O)Nc2cccc(C)n2)c1,u,u,u,14µM*,-25,-2%
O=C(NC1CCCCC1)N1CCN(c2nc(-c3ccccc3)cs2)CC1,u,u,-19%,10µM*,u,0%
CCN1CCN(CCCNC(=O)c2cc3c(s2)-c2ccccc2OC3)CC1,9%,u,x,7.1µM*,-108*!,-6%
O=C(Nc1ccccc1-c1nc2ccccc2s1)c1cccnc1Cl,-17%,-26%,-11%,35µM*,-15,0%
CCN(C(=O)CN(C)Cc1c(F)cccc1Cl)c1c(N)n(Cc2ccccc2)c(=O)[nH]c1=O,-7%,u,18%,30%,-65*,-7%
COc1ccc(-n2c(O)c(C(C)=NCCCn3ccnc3)c(=O)[nH]c2=O)cc1,0%,u,u,-2%,-66*,8%
Cc1ccc(NC(=O)N/C=C/c2ccco2)cc1C,6%,4%,-1%,0%,-108*,4%
OC(c1ccc(Cl)cc1)c1ncc(-c2ccc(Oc3ccccc3)cc2)[nH]1 (centres undefined),-17%,x,x,x,u,x
O=C(c1ccccc1)c1ccc(Cn2cc(-c3ccccc3)nn2)cc1,-6%,x,x,1.4µM*,u,-3%
CCOC(=O)c1c(N)sc2c(NC(C)=O)cccc12,0%,-5%,-16%,18µM*,-17,-13%
O=C1CCC[C@H]2[C@@H](Cc3ccccc3)[C@@H](NCc3cccs3)CC[C@]23CCCN13,x,x,x,x,-11,x
FC(F)(F)c1cccc(NC(=S)Nc2cccc(NC(=S)Nc3cccc(C(F)(F)F)c3)n2)c1,-21%,u,u,10µM*,u,0%
CCOC(=O)C1(C)CCCN1C(=O)c1cccc(OC)c1 (centres undefined),-6%,x,x,x,13,x
O=S1(=O)c2ccc(Br)cc2OC2CCCC[C@@H]2N1Cc1ccccc1 (some centres undefined),x,x,x,x,9,x
O=C1NC(=Nc2ccc(Cl)cc2)/C(=C/c2ccco2)S1,48%,u,0%,u,-80*,-4%
O=C(c1ccncc1)N1CCC2(CCN(Cc3ccccc3)CC2)CC1,-2%,x,x,x,x,x
Cc1ccc(-c2nc3c(C)cccn3c2Nc2ccccc2C)s1,-13%,-22%[46.1 µM],21%[46.1 µM],x,-65*,x
Cc1cc(C)c(Cn2c(C)c(CNCc3ccccc3C)c(C(=O)O)c2C)c(C)c1,-1%,-21%[46.1 µM],0%[46.1 µM],x,26,x
CCCC(=O)C1=C(c2ccc(C)c(C)c2)N(C(=O)CCC)n2c(CC)nnc2S1,-23%,x,-23%[46.1 µM],x,-76*,x
C/C(=N\Nc1ccc([N+](=O)[O-])cc1)c1cc2ccccc2o1,7%,-2%[46.1 µM],2%,u,51,-1%
CC(=O)Oc1ccc(-c2ccc(C(=O)NCCc3ccc(S(N)(=O)=O)cc3)cc2)cc1,-15%,u,-10%[46.1 µM],6%,-1,2%
Cc1nnc(N2CCC(C(=O)NCCC(C)C)CC2)c2nn(-c3ccc(Cl)cc3)c(C)c12,-10%,x,4%[46.1 µM],x,-15,x
CC(C)C(=O)N1CCN(c2ccccc2NC(=O)c2cccc3ccccc23)CC1,u,u,u,u,-65*,-8%
